According to PubChem BioAssay (NCI):
Compounds without any hit were thinned out: in the full panel of roughly 79,000, 15% have a hit. Active and inactive are the calls of the source. Rule as the data show it: active = growth inhibition above about 70%; inactive = the rest.

Assays:
[1] = NCI Yeast Anticancer Drug Screen. Data for the rad52 strain (AID 147);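 also: 0% = growth of vehicle-treated control cultures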; conditions: S. cerevisiae rad52 mutant growth inhibition, stronger effect = higher value
Method in brief: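 Measured: yeast growth inhibition. System: strain with a defined DNA damage repair alteration. Reference: vehicle-treated control cultures.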

[2] = NCI Yeast Anticancer Drug Screen. Data for the wt1 strain (AID 149);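 also: 0% = growth of vehicle-treated wt1 cultures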; conditions: S. cerevisiae wt1 strain (SPY 50644) growth inhibition, stronger effect = higher value
Method in brief: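 Growth inhibition read against vehicle controls after compound exposure of the wt1 yeast strain.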

[3] = NCI Yeast Anticancer Drug Screen. Data for the rad50EPP+ strain (AID 151);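 also: 0% = growth of vehicle-treated control cultures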; conditions: S. cerevisiae rad50 mutant strain, stronger effect = higher value
Method in brief: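 One strain with a rad50 alteration (rad50EPP+) was compound-treated, its growth then compared to that of vehicle controls.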

[4] = NCI Yeast Anticancer Drug Screen. Data for the mgt1 strain (AID 153); conditions: S. cerevisiae mgt1 mutant growth inhibition, stronger effect = higher value
Method in brief: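 After exposure of the mgt1 yeast mutant to compound, growth was measured and reported as inhibition compared with vehicle controls.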

[5] = NCI Yeast Anticancer Drug Screen. Data for the rad50 strain (AID 155);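 also: 0% = growth of vehicle-only cultures of the same strain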; conditions: S. cerevisiae rad50 strain growth inhibition, stronger effect = higher value
Method in brief: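 Readout: growth inhibition relative to vehicle-treated cultures. Compound exposure was carried out in a genetically defined yeast strain deficient in DNA damage repair.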

[6] = NCI Yeast Anticancer Drug Screen. Data for the mec2-1 strain (AID 157); conditions: S. cerevisiae mec2-1 strain, stronger effect = higher value
Method in brief: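 Test agents were screened against the mec2-1 yeast strain, with defined DNA repair or cell cycle alteration. Growth was scored as inhibition against vehicle-only controls.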

[7] = NCI Yeast Anticancer Drug Screen. Data for the rad14 strain (AID 159);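 also: 0% = growth of vehicle-treated control cultures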; conditions: S. cerevisiae rad14 strain growth inhibition, stronger effect = higher value
Method in brief: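 Growth inhibition vs vehicle controls; genetically altered yeast strain (DNA damage repair defect) treated with test compounds.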

[8] = NCI Yeast Anticancer Drug Screen. Data for the sgs1 mgt1 strain (AID 161);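 also: 0% = growth of cultures given vehicle only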; conditions: S. cerevisiae sgs1 mgt1 strain, stronger effect = higher value
Method in brief: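 Genetically altered yeast, compound exposure, growth inhibition relative to vehicle.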

[9] = NCI Yeast Anticancer Drug Screen. Data for the CLN2oe strain (AID 163);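 also: 0% = growth of vehicle-only control cultures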; conditions: S. cerevisiae CLN2oe strain, stronger effect = higher value
Method in brief: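 Here, growth inhibition in a cell-cycle-altered yeast strain after compound exposure was quantified against vehicle control growth.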

[10] = NCI Yeast Anticancer Drug Screen. Data for the cln2 rad14 strain (AID 165);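 also: 0% = growth equal to vehicle treated cultures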; conditions: S. cerevisiae cln2 rad14 strain, stronger effect = higher value
Method in brief: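 Growth of compound-exposed yeast (cln2 rad14 genotype) measured and expressed as inhibition relative to vehicle.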

[11] = NCI Yeast Anticancer Drug Screen. Data for the bub3 strain (AID 167); conditions: S. cerevisiae bub3 mutant strain, stronger effect = higher value
Method in brief: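 Readout: yeast growth inhibition, expressed relative to vehicle-only wells. The test organism is a mutant strain from a panel with lesions in DNA repair or checkpoint genes.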

[12] = NCI Yeast Anticancer Drug Screen. Data for the wt2 strain (AID 169);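 also: 0% = growth of vehicle-treated yeast cultures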; conditions: S. cerevisiae wt2 strain growth inhibition, stronger effect = higher value
Method in brief: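 Genetically defined yeast strains from a DNA-repair/cell-cycle panel were used. Compound-exposed yeast growth was measured, and the inhibition was calculated relative to vehicle treatment.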

[13] = NCI Yeast Anticancer Drug Screen. Data for the mlh1 strain (AID 171);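 also: 0% = growth of vehicle-treated control cultures of the same strain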; conditions: S. cerevisiae mlh1 strain growth inhibition, stronger effect = higher value
Method in brief: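 Here the genetically defined yeast mutant is grown with each compound, and the extent to which its growth falls below that of vehicle-exposed cells is reported.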

[14] = NCI Yeast Anticancer Drug Screen. Data for the sgs1 strain (AID 173);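 also: 0% = growth of vehicle-only control cultures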; conditions: S. cerevisiae sgs1 mutant, stronger effect = higher value
Method in brief: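 Relative growth inhibition, referenced to vehicle, was determined in a yeast strain with a defined alteration affecting DNA damage repair or cell cycle control after compound exposure.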

[15] = NCI Yeast Anticancer Drug Screen. Data for the mlh1 rad18 strain (AID 175); conditions: S. cerevisiae mlh1 rad18 strain growth inhibition, stronger effect = higher value
Method in brief: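 In this whole-cell yeast screen, a strain with altered DNA damage repair is challenged with compound, and its growth is measured against matched vehicle-treated controls.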

[16] = NCI Yeast Anticancer Drug Screen. Data for the rad18 strain (AID 177); conditions: S. cerevisiae rad18 mutant growth inhibition, stronger effect = higher value
Method in brief: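 Screen uses a yeast strain with a defined lesion in DNA damage repair; compound effect is read as loss of growth compared to untreated vehicle cultures.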

[17] = at 5.0 µM (retest, dose inferred, filed as 0.5)
[18] = at 50.0 µM (retest, dose inferred, filed as 5.0)

Measured: growth inhibition

COc1ccccc1N=NC(C(=O)c1ccccc1)C(=O)c1ccccc1
active: [1]; at 33.0 µM 97% | [1]; at 100.0 µM 97% | [2]; at 33.0 µM 96% | [2]; at 100.0 µM 96% | [4]; at 33.0 µM 96% | [4]; at 100.0 µM 98% | [5]; at 33.0 µM 96% | [5]; [18] 96% | [5]; at 50.0 µM 93.4% | [5]; at 100.0 µM 96% | [6]; at 33.0 µM 91% | [6]; [18] 96% | [6]; at 50.0 µM 94.5% | [6]; at 100.0 µM 97% | [7]; at 33.0 µM 98% | [7]; at 100.0 µM 97% | [8]; [18] 95% | [8]; at 50.0 µM 93.7% | [9]; at 33.0 µM 94% | [9]; at 100.0 µM 97% | [10]; [18] 95% | [10]; at 50.0 µM 88.8% | [11]; at 33.0 µM 95% | [11]; [18] 97% | [11]; at 50.0 µM 92.5% | [11]; at 100.0 µM 97% | [12]; at 33.0 µM 92% | [12]; at 100.0 µM 97% | [13]; at 33.0 µM 94% | [13]; at 100.0 µM 96% | [14]; at 33.0 µM 96% | [14]; at 100.0 µM 96% | [15]; [18] 97% | [15]; at 50.0 µM 92.5%
inactive: [1]; at 1.2 µM 3% | [1]; at 3.7 µM 22% | [1]; at 11.0 µM 16% | [2]; at 1.2 µM 6% | [2]; at 3.7 µM 3% | [2]; at 11.0 µM 13% | [3]; at 1.2 µM -47% | [3]; at 3.7 µM -21% | [3]; at 11.0 µM 1% | [3]; at 33.0 µM 17% | [3]; at 100.0 µM 62% | [4]; at 1.2 µM -29% | [4]; at 3.7 µM -24% | [4]; at 11.0 µM 4% | [5]; at 1.2 µM -50% | [5]; at 3.7 µM -50% | [5]; [17] 34% | [5]; at 11.0 µM -16% | [6]; at 1.2 µM -57% | [6]; at 3.7 µM -31% | [6]; [17] -3% | [6]; at 11.0 µM -25% | [7]; at 1.2 µM -33% | [7]; at 3.7 µM -29% | [7]; at 11.0 µM -14% | [8]; [17] 22% | [9]; at 1.2 µM 16% | [9]; at 3.7 µM -5% | [9]; at 11.0 µM -4% | [10]; [17] 10% | [11]; at 1.2 µM 4% | [11]; at 3.7 µM -17% | [11]; [17] 5% | [11]; at 11.0 µM 17% | [12]; at 1.2 µM -10% | [12]; at 3.7 µM 5% | [12]; at 11.0 µM -6% | [13]; at 1.2 µM -25% | [13]; at 3.7 µM -27% | [13]; at 11.0 µM -1% | [14]; at 1.2 µM -37% | [14]; at 3.7 µM -6% | [14]; at 11.0 µM -4% | [15]; [17] -7%

O=C1c2cc([N+](=O)[O-])ccc2-c2cccc(F)c21
active: [1]; at 33.0 µM 82% | [1]; at 100.0 µM 87% | [3]; at 100.0 µM 75% | [5]; at 33.0 µM 84% | [5]; at 50.0 µM 91.9% | [5]; at 100.0 µM 83% | [15]; at 50.0 µM 82.5% | [16]; at 3.7 µM 78% | [16]; at 11.0 µM 90% | [16]; at 33.0 µM 93% | [16]; at 100.0 µM 89%
inactive: [1]; at 1.2 µM 14% | [1]; at 3.7 µM 31% | [1]; at 11.0 µM 57% | [2]; at 1.2 µM -1% | [2]; at 3.7 µM -2% | [2]; at 11.0 µM 8% | [2]; at 33.0 µM 10% | [2]; at 100.0 µM 20% | [3]; at 1.2 µM 9% | [3]; at 3.7 µM 27% | [3]; at 11.0 µM 49% | [3]; at 33.0 µM 69% | [4]; at 1.2 µM 1% | [4]; at 3.7 µM -5% | [4]; at 11.0 µM 12% | [4]; at 33.0 µM 20% | [4]; at 100.0 µM 28% | [5]; at 1.2 µM 12% | [5]; at 3.7 µM 32% | [5]; [17] 7% | [5]; at 11.0 µM 61% | [5]; [18] 60% | [6]; at 1.2 µM 0% | [6]; at 3.7 µM 3% | [6]; [17] 1% | [6]; at 11.0 µM 13% | [6]; at 33.0 µM 23% | [6]; [18] 7% | [6]; at 50.0 µM 59.7% | [6]; at 100.0 µM 41% | [7]; at 1.2 µM 5% | [7]; at 3.7 µM 11% | [7]; at 11.0 µM 26% | [7]; at 33.0 µM 42% | [7]; at 100.0 µM 61% | [8]; [17] 12% | [8]; [18] 41% | [8]; at 50.0 µM 67.3% | [9]; at 1.2 µM -2% | [9]; at 3.7 µM 0% | [9]; at 11.0 µM 6% | [9]; at 33.0 µM 15% | [9]; at 100.0 µM 22% | [10]; [17] 18% | [10]; [18] 30% | [10]; at 50.0 µM 54.9% | [11]; at 1.2 µM -4% | [11]; at 3.7 µM -7% | [11]; [17] 1% | [11]; at 11.0 µM 8% | [11]; at 33.0 µM 16% | [11]; [18] 8% | [11]; at 50.0 µM 33.1% | [11]; at 100.0 µM 25% | [12]; at 1.2 µM -1% | [12]; at 3.7 µM 3% | [12]; at 11.0 µM 4% | [12]; at 33.0 µM 17% | [12]; at 100.0 µM 46% | [13]; at 1.2 µM -3% | [13]; at 3.7 µM 5% | [13]; at 11.0 µM 13% | [13]; at 33.0 µM 22% | [13]; at 100.0 µM 44% | [14]; at 1.2 µM 3% | [14]; at 3.7 µM 10% | [14]; at 11.0 µM 21% | [14]; at 33.0 µM 34% | [14]; at 100.0 µM 52% | [15]; [17] 9% | [15]; [18] 64% | [16]; at 1.2 µM 45%
